Measured values published in PubChem BioAssay.
Active and inactive are the calls of the source.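 How the source made its calls: active means fluorescence slope after compound addition differing from the mean of all screened samples at 99.7% confidence, in either direction; inactive means the rest.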

The molecules below were run against Alpha-2C adrenergic receptor (Homo sapiens) (UniProt P18825) (assay: compounds altering alpha2C-coupled GIRK flux – cell-based, HEK293 alpha2C/GIRK1/2, thallium flux, primary screen (AID 624;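 further: slope of fluorescence ratio to pre-addition baseline per second over 15 to 24 s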)). Settings: thallium flux BTC fluorescence, at 10 µM, actives lie on both sides.
Chain of Alpha-2C adrenergic receptor (Homo sapiens) (P18825 whole entry, looked up): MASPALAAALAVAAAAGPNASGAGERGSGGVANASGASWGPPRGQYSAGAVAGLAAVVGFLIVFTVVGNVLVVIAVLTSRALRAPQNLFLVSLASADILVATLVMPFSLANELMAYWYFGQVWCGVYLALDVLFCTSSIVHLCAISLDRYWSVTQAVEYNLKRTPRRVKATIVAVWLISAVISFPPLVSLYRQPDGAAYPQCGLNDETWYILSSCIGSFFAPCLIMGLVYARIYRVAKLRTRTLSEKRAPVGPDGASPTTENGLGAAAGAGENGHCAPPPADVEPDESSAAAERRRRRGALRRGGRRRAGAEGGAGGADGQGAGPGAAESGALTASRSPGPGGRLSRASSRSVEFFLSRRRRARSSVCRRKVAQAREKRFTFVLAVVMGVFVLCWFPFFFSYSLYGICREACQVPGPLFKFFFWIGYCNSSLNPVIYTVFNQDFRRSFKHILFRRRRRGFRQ

slope, inactive:
Cc1cccc(C)c1N1C(=O)C2ON(c3ccccc3)C(c3ccncc3)C2C1=O (centres undefined) 0.00363
COc1ccc(C2C=C(c3ccc(Cl)cc3)Nc3nc(NC(C)=O)nn32)cc1 (centres undefined) 0.00461
CC(C)Cc1ccc(C(C)C(=O)O)cc1 (centres undefined) 0.00562
COCCCNc1nc(-c2ccncc2)nc2ccccc12 0.00557
CCCOC(=O)C1[C@H]2C(=O)N(Cc3ccco3)C[C@]23C=C[C@H]1O3 (some centres undefined) 0.00455
COc1ccc(CNC(=O)[C@H](C)NC(=O)C2CCN(S(=O)(=O)c3ccc(C)cc3)CC2)cc1 0.00578
N#C/C(=N\O)c1nc(-c2ccccc2)cs1 0.00629
Oc1ccc(Br)cc1-c1cc(-c2ccccc2F)[nH]n1 0.00987
COc1ccc(/C(O)=C2/C(=O)C(=O)N(CCN3CCOCC3)C2c2ccccn2)cc1OC (centres undefined) 0.00847
CCOc1ccc(/C(O)=C2/C(=O)C(=O)N(c3nc(C)c(C)s3)C2c2ccco2)cc1 (centres undefined) 0.00508
O=C1C2ON(c3ccccc3)C(c3ccncc3)C2C(=O)N1c1ccccc1 (centres undefined) 0.00494
CCOC(=O)N1CCN(/C=C(\C#N)c2nc3ccccc3s2)CC1 0.0139
CCOc1ccc(C2C(C(=O)c3ccc(C)o3)=C(O)C(=O)N2CCN2CCOCC2)cc1OC (centres undefined) 0.00423
CC(C)(C)c1ccc(C(O)CCCN2CCC(C(O)(c3ccccc3)c3ccccc3)CC2)cc1 (centres undefined) 0.00381
